BRCA1 expr act – increases BRCA1 expression. MCF7-BRCA1-FFLuc reporter, luminescence, 48 h; response scale: scaled: vehicle 0%, 10 µM genistein 100%. actives 1.1% (n = 380,000). Potency, µM (doses to about 46.1 µM), inactives show top-dose activation, most hits filed as activators; further: potency means the concentration at half of the fitted maximal effect; nearly all actives have a fitted effect of over 80% in size
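MCF7-BRCA1-FFLuc cells, 2000/well in phenol-red-free MEM, attached 2 h then treated 48 h at 37 C. Luciferase luminescence read 15 min after reagent; normalized to genistein maximum activation (10microM) and DMSO, concentration-response fitted.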
Giardia kill – Giardia lamblia killing. activity change, % at 7.66 µM, hits read low. Giardia lamblia trophozoite viability. AID 540267. actives 0.15% (n = 340,000); in the data active means activity change below about -80%; inconclusive means between about -30% and that limit;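 further: parasites exposed to compound for two days anaerobically before the ATP read; on the % scale 0 is the no-effect control and ±100 the full control effect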
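Giardia trophozoites, 100 cells per well, were exposed to compounds for 48 hrs at 37 deg C under anaerobic conditions; viability was then read as ATP content by bioluminescence after 15-30 min at room temperature.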
NPSR antag – antagonists of human neuropeptide S receptor cAMP signaling; actives 1% (n = 220,000); CHO-NPSR cells, cAMP TR-FRET, antagonist mode; Potency, µM (highest dose often 38.3 µM), inactives show at the top dose activity change, negative = inhibition, usual class: inhibitors; Q6W5P4; further: potency means the concentration at half of the fitted maximal effect; on the % scale 0 is the no-effect control and ±100 the full control effect; nearly all actives have a fitted effect of over 50% in size
RXFP1 agonist – RXFP1 (human) receptor agonism | HEK293T-RXFP1 cAMP TR-FRET, 30 min; response scale: percent of porcine relaxin response, buffer zero | Q9HBX9 | actives 0.3% (n = 370,000) | Potency, µM (titrated, usually from 57.5 µM), without a hit: top-dose activation, usual class: activators | AID 2676; further: potency means the concentration at half of the fitted maximal effect; on the % scale 0 is the no-effect control and ±100 the full control effect; nearly all actives have a fitted effect of over 60% in size
Target sequence (Q9HBX9 whole entry, looked up): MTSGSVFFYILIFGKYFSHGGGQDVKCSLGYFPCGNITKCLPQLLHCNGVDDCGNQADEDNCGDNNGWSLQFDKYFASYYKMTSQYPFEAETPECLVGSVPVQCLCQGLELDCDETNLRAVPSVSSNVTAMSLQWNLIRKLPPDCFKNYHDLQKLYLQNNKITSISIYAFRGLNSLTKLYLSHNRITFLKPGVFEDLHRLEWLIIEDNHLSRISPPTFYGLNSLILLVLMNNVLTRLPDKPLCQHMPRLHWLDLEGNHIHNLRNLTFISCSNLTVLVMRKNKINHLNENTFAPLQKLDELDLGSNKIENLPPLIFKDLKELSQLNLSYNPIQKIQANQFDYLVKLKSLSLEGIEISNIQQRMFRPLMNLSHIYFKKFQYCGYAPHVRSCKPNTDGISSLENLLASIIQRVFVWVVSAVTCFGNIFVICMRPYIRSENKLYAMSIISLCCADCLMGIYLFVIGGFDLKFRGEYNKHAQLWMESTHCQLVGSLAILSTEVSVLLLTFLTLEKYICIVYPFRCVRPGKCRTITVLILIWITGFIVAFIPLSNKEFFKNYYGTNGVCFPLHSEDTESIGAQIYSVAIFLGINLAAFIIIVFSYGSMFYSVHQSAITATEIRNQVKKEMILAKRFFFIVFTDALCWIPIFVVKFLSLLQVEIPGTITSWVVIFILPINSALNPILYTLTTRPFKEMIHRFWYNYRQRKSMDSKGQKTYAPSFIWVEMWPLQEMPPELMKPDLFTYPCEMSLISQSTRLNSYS
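HEK293T cells stably expressing RXFP1 were pretreated with the PDE4 inhibitor Ro 20174, exposed to compounds for 30 min at 37C, lysed, and cAMP was read by TR-FRET. Data normalized to buffer (basal) and 29 nM porcine relaxin (100%).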
IL-2 act – activates IL-2 in a cell-based reporter assay; IL-2 activation reporter assay, cell-based qHTS; stimulated with anti-CD3/CD4/CD28 beads; in transgenic mouse T cells; activation, % (series mostly up to about 46 µM); actives 0.065% (n = 360,000); AID 652025; in the data active means activation above about 50%; inconclusive means mostly about 30% to 49%; further: 0% is about no effect
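Screening format: compound pinned onto unstimulated transgenic mouse T cells, 60 min incubation, then anti-CD3/anti-CD4/anti-CD28 bead stimulation for 18 hours at 37 degrees C, followed by EGFP and DsRed detection.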
RXFP1 antagonist – RXFP1 (human) relaxin receptor antagonism; actives 0.59% (n = 350,000); AID 1259400; activity change, negative = inhibition, % at 57.5 µM; HEK293-RXFP1, relaxin-stimulated cAMP HTRF, 30 min; active compounds read low; Q9HBX9;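 active means activity change of -60% or lower, but not beyond a set lower limit; inconclusive means change between -60% and -40%, or beyond the set limit; inactive means change above -40%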; further: on the % scale 0 is the no-effect control and ±100 the full control effect
An asterisk follows results filed as active; ? = inconclusive; · = no result given; [ ] = dose if it differs, or a comment. Shown are actives, neighbours in structure and some others; about 1.9% of the full set was active somewhere. Unless noted, the call rests on the fitted dose curve; in most records, active means well fitted curve in the direction sought with a large enough effect; inconclusive means small, poorly fitted or top-dose-only effect, or another doubt; inactive means no such curve, though single readings can be large; an effect the other way counts as inactive or inconclusive.

SMILES | BRCA1 expr act | Giardia kill | NPSR antag | RXFP1 agonist | IL-2 act | RXFP1 antagonist
CC(C)NC(=O)Cn1c(SCC(=O)NC2CCCC2)nc2ccccc21 | -11% | 0 | · | 1% | -1 | 13
O=C(Nc1ccc2nc3n(c(=O)c2c1)CCCC3)c1cccc(F)c1 | 10µM* | 12 | · | 5% | -1 | -10
O=C(NCCc1cccs1)c1ccc(Cl)c(Cl)c1 | 4µM* | 10 | 9% | -2% | -2 | -5
CCOC(=O)c1cccc(NC(=O)c2cnc(N3CCCCC3)c3ccccc23)c1 | · | · | · | 6% | · | -23
O=C(c1ccc2c(c1)N(Cc1cccc(Cl)c1)C(=O)c1ccccc1S2(=O)=O)N1CCC(Cc2ccccc2)CC1 | · | · | · | -2% | · | 6
Cc1cccc(NC(=O)c2ccc(Cn3nc(N4CCN(c5ccccc5)CC4)ccc3=O)o2)c1C | · | · | · | -2% | · | -9
O=C(NCC(=O)N1CCN(c2ncccn2)CC1)c1ccccc1F | 7.9µM* | -16 | · | · | 0 | 3
CC(C)Cc1ccc(C(C)C(=O)OCc2ccccn2)cc1 (configuration not stated) | · | · | · | · | · | -32
O=[N+]([O-])c1ccc(COc2ccc(CN3CCCC3)cc2)cc1 | ? | -6 | · | · | 1 | ·
COc1ccc(-c2cn[nH]c2-c2ccc(OCC(=O)NN)cc2O)cc1OC | -13% | -14 | · | 3% | -4 | -14
OC[C@@H](O)[C@H](O)[C@H](O)[C@@H](O)CO | · | · | · | · | · | -20
c1ccc(OCc2nnc(-c3ccccc3)o2)cc1 | 7.1µM* | 1 | 0% | 1% | -2 | -14
Cc1ccc(Nc2ncnc3ccccc23)cc1 | 5.6µM* | -21 | 19% | -1% | -1 | -9
Cc1ccc2oc(Nc3nc(-c4ccccc4)cc(=O)[nH]3)nc2c1 | 3.5µM* | 15 | -44% | 0% | 1 | -33
CCC(=NCCc1c(C)[nH]c2ccc(OC(F)(F)F)cc12)C1=C(O)CC(c2ccccc2)CC1=O (configuration not stated) | -74% | -9 | 10µM* | 0% | -1 | -9
COc1ccc(N2CCN(c3ncnc4scc(-c5ccc(F)cc5)c34)CC2)cc1 | -88% | 16 | · | 1% | -1 | -7
CC(C(=O)NCC1CCCCC1)N(C)Cc1ccc(Cl)cc1 (configuration not stated) | -11% | 17 | -21% | 5% | -1 | -78*
CCN(CC)CCCOc1cc2nc(N3CCCN(C)CC3)nc(NC3CCN(C)CC3)c2cc1OC | -27% | · | · | · | · | ·
CC1(C)CC(=O)C2=C(C1)NC(Nc1nc3ccccc3o1)=NC2c1cccc(F)c1 (configuration not stated) | 16% | 17 | · | · | · | ·
CCCCc1c(C)[nH]c(=S)[nH]c1=O | 9% | -9 | 7% | 0% | 0 | -6
CCOC(=O)c1sc2nc(C)[nH]c(=S)c2c1C | -7% | 12 | -23% | 28µM* | 0 | 34
CN(C)CCNc1nccc(N2CCN(C)CC2)n1 | -4% | · | · | · | · | ·
O=C(CSc1n[nH]c(=O)n1C1CC1)Nc1ccc(F)c(Cl)c1 | -11% | -9 | · | · | 1 | -78*
CCCN1CNc2c(c(=O)[nH]c(=S)n2CCc2cccc(C)c2)C1 | -21% | -8 | · | · | · | ·
Nc1c(C(=O)N2CCCCC2)sc2nc3c(cc12)CCCC3 | 5.6µM* | 3 | · | 12% | 0 | -18
SMILES | BRCA1 expr act | Giardia kill | NPSR antag | RXFP1 agonist | IL-2 act | RXFP1 antagonist
O=C(/C=C/c1ccc(-c2ccc(F)cc2)o1)N1CCCC1 | 4µM* | -20 | -6% | 0% | 0 | -28
Cn1cc(/C=C/c2cc[n+](C)cc2)c2cc(F)ccc21 | -77% | -6 | · | -1% | 206* | -21
CN(C)C(=O)c1ccc(COc2ccccc2Br)o1 | 10µM* | -3 | 30%[46.1 µM] | 0% | 0 | -17
COc1ccc(CN(CC(=O)NCCC(C)C)C(=O)CCC(=O)Nc2nccs2)cc1 | -17% | -4 | · | -4% | 0 | -69*
O=C(Nc1ccccc1Br)c1ccc(OC(=S)N2CCOCC2)cc1 | 7.9µM* | 4 | 9% | -1% | -1 | 5
NC1=NC(=O)/C(=C\c2ccc(-c3ccccc3[N+](=O)[O-])o2)S1 | -27% | · | · | · | · | ·
CN1CC(c2ccccn2)C2(SC(=S)N(Cc3ccccc3)C2=O)C12C(=O)Nc1ccccc12 (configuration not stated) | -75% | -6 | -30%[46.1 µM] | 3% | -2 | 6
COCCN(C(=O)Cc1cccs1)c1nnc(-c2cccnc2)s1 | -3% | -22 | -17%[46.1 µM] | 2% | -1 | 8
CCN1CCN(Cc2c3ccccc3cc3ccccc23)CC1 | -7% | 5 | · | -1% | 0 | -60*
COC(=O)N/N=C\c1ccc(OC/C=C/c2ccccc2)cc1 | 7.1µM* | 0 | · | 3% | 1 | 2
COC(=O)c1c(NC(=S)Nc2ccccc2Cl)sc(C)c1C | -25% | -10 | -8%[46.1 µM] | 8% | -2 | -107*
CCC(Sc1nncn2c1cc1oc(C)cc12)C(=O)Nc1ccc(F)cc1 (configuration not stated) | · | · | · | 22% | · | -19
COc1cccc(N/C=C/c2onc(C)c2[N+](=O)[O-])c1 | 4µM* | 4 | 0% | -2% | 1 | -3
Cc1oc2c(C)c(O)ccc2c(=O)c1-c1cnn(-c2ccccc2)c1 | -2% | -13 | -2%[46.1 µM] | 3% | -2 | -6
O=C(Nc1ccc2oc(-c3ccccc3)nc2c1)c1cccnc1 | 2.8µM* | -15 | -6%[46.1 µM] | 3% | 0 | -8
C=C(CCC(=O)c1ccccc1)C(=O)c1ccccc1 | -65% | 7 | ? | 1% | -3 | -67*
COc1ccccc1C(=O)Nc1ccc2oc(-c3cccc4c(Br)cccc34)nc2c1 | · | · | · | 10µM* | · | 14
Cc1ccc(Oc2cc([N+](=O)[O-])cc3c2C(=O)Nc2ccccc2O3)cc1 | -61% | 1 | -26% | 0% | 72* | -22
COc1cc(OC)c2c(c1)C(=O)OC2c1cc(OC)c(OC)cc1C (configuration not stated) | -1% | -6 | · | · | · | ·
N#C/C(=C\C=C\c1ccccc1)c1nc(-c2ccc3c(c2)OCO3)cs1 | -25% | 3 | -13% | 1% | 95* | -7
O=C(COc1ccc2ccccc2c1)Nc1ccc(O)c(-c2nc3ccccc3o2)c1 | -5% | · | · | · | · | ·
CC(C)=NNc1nc2c(c(=O)[nH]c(=O)n2C)n1CCc1ccccc1 | -10% | 1 | 8% | 0% | 2 | -70*

Source: PubChem (National Center for Advancing Translational Sciences (NCATS))
